High-throughput results (PubChem BioAssay)
This is a sample that favours compounds with a hit; in the whole collection about 6.7% have one here.
T cruzi growth-1: T. cruzi intracellular proliferation inhibitors, primary screen, cell-based, beta-gal Tulahuen parasites, NIH3T3 host, luminescence; inhibition, % at 8.34 µM; actives 5.9% (n = 77,000); AID 624255, 2012; T. cruzi beta-gal in NIH3T3, GalScreen luminescence, 90 h;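 active means mean inhibition above about 93%, with at least 55% of replicates each passing it, limit read from the data, passing the limit was not always enough; inconclusive means only one of those two conditions holds; inactive means neither condition holds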
C diff growth: C. difficile growth inhibitors, primary screen, HTS. Clostridium difficile clinical isolate growth, OD600, 24 h; active compounds read low. growth activity, negative = inhibition, % at 16 µg/mL (by protocol). actives 0.25% (n = 86,000);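 active means mean growth activity at or below -80% and every replicate also at or below -80%; inconclusive means mean at or below -80% but some replicate above -80%; inactive means mean growth activity above -80%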
Pf Dd2 inh: P. falciparum Dd2 growth inhibitors, primary screen, SYBR Green fluorescence, single dose replicates; 72 h; active compounds read low; activity change, % at 10 µM; actives 2.3% (n = 94,000); in the data active means activity change below about -80%; inconclusive means no clear call, values can overlap the other calls
T cruzi growth-2: T. cruzi intracellular proliferation inhibitors, confirmation, cell-based, NIH3T3 host, beta-gal parasite, luminescence, cherry-pick. inhibition, % at 8.35 µM. AID 651739, 2012. T. cruzi beta-gal in NIH3T3, GalScreen luminescence, 90 h. shares compounds with T cruzi growth-1. actives 72% (n = 5,600);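 active means mean replicate inhibition above about 95% and at least 55% of replicates individually reaching it, limit read from the data; inconclusive means only one of the two criteria is met; inactive means neither criterion is met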
T cruzi growth-3: inhibitors of intracellular T. cruzi replication, confirmation, NIH3T3 host cells, beta-gal parasites, cherry-pick, set 2; shares compounds with T cruzi growth-1; T. cruzi beta-gal in NIH3T3, GalScreen luminescence, 90 h; inhibition, % at 2.09 µM; actives 21% (n = 5,600);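 active means mean inhibition above about 95%, with at least 55% of replicates also reaching it, limit read from the data; inconclusive means meets just one of the two conditions; inactive means meets neither condition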
NIH3T3 tox: cytotoxicity in mouse NIH/3T3 fibroblasts, confirmation, cytotoxicity control for T. cruzi proliferation inhibitor project, cell-based, cherry-pick, single point. shares compounds with T cruzi growth-1. actives 14% (n = 5,600). NIH/3T3 viability, CellTiter-Glo ATP luminescence, 90 h. cytotoxicity (signal decrease), % at 8.35 µM;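 active means mean signal decrease across replicates above about 35% based on untreated-well scatter, with enough replicates individually passing, limit read from the data; inconclusive means no rule stated though some were filed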
3T3 cytotox 2: NIH/3T3 fibroblast cytotoxicity, confirmation, cytotoxicity control, cell-based, cherry-pick, single point, set 2 | shares compounds with T cruzi growth-1 | NIH/3T3 viability, CellTiter-Glo ATP luminescence, 90 h | inhibition, % at 24.9 µM | actives 56% (n = 5,600) | AID 651744, 2012;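 active means mean loss of cell viability signal at or above a set limit, and enough replicates individually reaching it; inconclusive means meets only the mean limit or only the replicate share; inactive means meets neither condition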
Numbers stand for hits; – = inactive; ? = inconclusive; · = not tested or not shown.

SMILES	T cruzi growth-1	C diff growth	Pf Dd2 inh	others
COCC(=O)N1C[C@@H]2[C@H](c3ccccc31)[C@H](CO)N2Cc1ccccc1Cl	–	–	–
COc1ccc(S(=O)(=O)N(C)C[C@@H]2Oc3ncc(C#Cc4ccc(OC)c(OC)c4)cc3C(=O)N([C@H](C)CO)C[C@@H]2C)cc1	–	–	–
Cc1cccc(S(=O)(=O)N2CC[C@@H]3[C@H](CO)Nc4ccc(-c5ccccc5F)cc4[C@@H]32)c1	–	–	–
C[C@@H]1CN([C@H](C)CO)C(=O)c2cc(NS(=O)(=O)c3ccccc3)ccc2O[C@H]1CN(C)C(=O)Nc1cccc2ccccc12	–	–	–
COCC#Cc1cnc2c(c1)C(=O)N([C@H](C)CO)C[C@@H](C)[C@H](CN(C)S(=O)(=O)c1ccccc1)O2	–	–	–
COc1ccc(C#Cc2cnc3c(c2)C(=O)N([C@H](C)CO)C[C@@H](C)[C@H](CN(C)C(C)=O)O3)cc1	?	–	–	T cruzi growth-2=–;T cruzi growth-3=–;NIH3T3 tox=–;3T3 cytotox 2=33.0
COc1ccc(NC(=O)N2[C@@H]3CNC[C@H]2C3c2ccc(-c3cccc(OC)c3)cc2)cc1 (stereo not given in full)	·	–	–
CC(=O)N1C[C@H]2[C@@H](c3ccccc31)[C@@H](CO)N2C(=O)c1ccc(F)cc1	–	–	–
N#C[C@@H]1[C@@H](c2ccc(C#CC3CCCC3)cc2)[C@H](CO)N1C(=O)Nc1ccc(F)cc1	–	–	–
C[C@H](CO)N1C[C@H](C)[C@@H](CN(C)C(=O)c2ccccc2F)Oc2ncc(C#Cc3ccccc3)cc2C1=O	–	–	–
COc1ccc(S(=O)(=O)Nc2ccc3c(c2)CC(=O)N([C@@H](C)CO)C[C@H](C)[C@@H](CN(C)Cc2ccc(Cl)c(Cl)c2)O3)cc1	–	–	–
CCCN(C)C[C@@H]1Oc2cc(C#CC3CCCC3)ccc2S(=O)(=O)N([C@@H](C)CO)C[C@@H]1C	99	–	–	T cruzi growth-2=113;T cruzi growth-3=–;NIH3T3 tox=–;3T3 cytotox 2=104
